Assay outcomes as filed in PubChem.
pAkt inh = blocks phosphorylation of Akt | hit rate 0.32% among 360,000 | Neuro2A IGF-stimulated pAkt S473 HTRF, 20 min; stronger effect = lower value | AID 651550 | activity change, % for hits at 50 µM; in the data active means activity change below about -80%; inconclusive means mostly about -51% to -80%; further: on the % scale 0 is the no-effect control and ±100 the full control effect
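Single-point screen (50 µM final compound) in Neuro2A cells stimulated 20 min with 6 nM IGF at 37 deg C. After lysis, Ser473-phosphorylated Akt read by HTRF (ex 330 nm, em 615/665 nm) as the 665/615 ratio.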
Mito fusion act = blocks mitochondrial division or promotes mitochondrial fusion. S. cerevisiae fusion-defective mutant growth rescue, CellTiterGlo 48 h. Potency, µM (series often up to 46.1 µM), for the others: top-dose growth rescue (activation), actives largely listed as activators. hit rate 0.23% among 320,000; further: potency means the concentration at half of the fitted maximal effect; % of control where 0% means no effect; nearly all actives have a fitted effect of over 45% in size
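Yeast fusion mutant, YPEG (non-fermentable carbon), compound, 48 h at 37C non-permissive; CellTiterGlo added, 10 min RT, luminescence read. Rescued growth = division inhibition.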
aSyn rescue = inhibitors of alpha-synuclein toxicity in yeast | Potency, µM (doses to about 46.1 µM), for the others: at the top dose growth rescue (activation), usual class: activators | Yeast expressing alpha-synuclein, growth rescue, BacTiter-Glo, 24 h | AID 652106 | hit rate 0.14% among 370,000; further: potency means the concentration at half of the fitted maximal effect; % of control where 0% means no effect; nearly all actives have a fitted effect of over 65% in size
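Readout is rescue of growth in alpha-synuclein-expressing yeast, so inhibitors of toxicity appear as activators. Growth after 24 hr at 30 deg C in galactose medium is quantified by luminescence.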
TDP-43 yeast inh = TDP-43 toxicity inhibition in yeast. Potency, µM (top dose mostly 46.1 µM), for the others: top-dose growth rescue (activation), most hits filed as activators. TDP-43 expressing yeast growth rescue, BacTiter-Glo, 24 h. hit rate 1.8% among 410,000. AID 652104; further: potency means the concentration at half of the fitted maximal effect; % of control where 0% means no effect; nearly all actives have a fitted effect of over 50% in size
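Galactose-induced TDP-43 yeast, OD600=0.02, compound pinned; 24 hr, 30 deg C; BacTiter-Glo luminescence for growth. Inhibitors of TDP-43 toxicity read as activators.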
Anesthetic bind = candidate novel general anesthetic via apoferritin binding | P02791 | apoferritin/1-aminoanthracene competitive binding, fluorescence | Potency, µM (top dose mostly 77.5 µM), for inactives: top-dose activity change, negative = displacement, most hits filed as inhibitors | hit rate 0.074% among 350,000 | AID 485281; further: potency means the concentration at half of the fitted maximal effect; on the % scale 0 is the no-effect control and ±100 the full control effect; nearly all actives have a fitted effect of over 20% in size
Target sequence (P02791 2-175 limits assumed): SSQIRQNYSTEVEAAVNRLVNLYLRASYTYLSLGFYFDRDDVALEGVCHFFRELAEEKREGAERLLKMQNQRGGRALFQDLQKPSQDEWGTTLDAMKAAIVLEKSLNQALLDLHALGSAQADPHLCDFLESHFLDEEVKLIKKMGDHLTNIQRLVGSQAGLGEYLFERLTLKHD
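10 uM apoferritin + 50% sat. 1-AMA, PBS; cpd 10 min RT; Ex380/Em535 endpoint; normalized to free probe vs complex; 4-param Hill fit; propofol titration as pos. ctrl.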
CCT chaperon mod = changes cytosolic chaperonin activity. purified chaperonin ATPase assay, HTRF ADP detection, 30 min. activity change, % (no concentration beside the values), hits read low. hit rate 0.3% among 360,000. AID 651819; in the data active means activity change below about -30%; further: on the % scale 0 is the no-effect control and ±100 the full control effect
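TRiC at 40 or 20 nM final (batch-dependent) in 30 mM Tris pH 7.4, 100 mM KCl, 5 mM MgCl2, 1 mM DTT, with compound at single 76 uM and 10 uM ATP, 30 min at 37 deg C. ADP detected by HTRF Transcreener, 665/615 ratio.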
The depositor's hits bear a star; i = inactive; ? = inconclusive; nt = not tested or not shown; ! = not confirmed by another sample; [ ] = dose if it differs, or a comment. In the library only some 2.5% were active in any assay of this set; here they are far more common. Unless noted, the call rests on the fitted dose curve; in most records, active means well fitted curve in the direction sought with a large enough effect; inconclusive means small, poorly fitted or top-dose-only effect, or another doubt; inactive means no such curve, though single readings can be large; an effect the other way counts as inactive or inconclusive.

SMILES	pAkt inh	Mito fusion act	aSyn rescue	TDP-43 yeast inh	Anesthetic bind	CCT chaperon mod
CCOc1ccc(CCNC(=O)Cn2ncn3c(cc4ccccc43)c2=O)cc1OCC	nt	nt	nt	11.1%	-5.1%	nt
CC(C)Oc1ccc(C(=O)N(Cc2ccc(N(C)C)cc2)Cc2ccco2)cc1	nt	nt	nt	-3.1%	76.6%	nt
Cc1ccc(C(=O)OCc2cc(=O)n3c(C)csc3n2)s1	i	-5.5%	-1.6%	22.4µM*	nt	-2.1
CCCn1cc(S(=O)(=O)c2cc(C)ccc2C)c(=O)c2cc(F)c(N3CCN(CC)CC3)cc21	nt	nt	nt	12.8%	?	nt
CCCNC(=O)CSc1nc2ccccc2nc1Cc1ccc(Cl)cc1	nt	nt	nt	-10.3%	54.7%	nt
CC(=O)c1cccc(NC(=O)C2C3C=CC(C3)C2C(=O)O)c1 (centres undefined)	i	-4.0%	-5.0%	-10.2%	-20.5%	-0.3
COc1cc(OC)cc(-c2nnc3n2N=C(c2cc(OC)ccc2OC)CS3)c1	nt	nt	nt	nt	-7.6%	nt
CN(C(=O)c1ccc(COc2ccccc2Cl)o1)c1ccccc1	i	22.1%	-0.8%	10µM*	-18.0%	2.7
O=C(c1ccccc1)c1ccc2ccccc2c1	i	nt	-12.8%	-15.0%	nt	-1.8
CCN1C(=O)[C@H]2[C@@H](c3ccc(-c4ccc(Cl)c(Cl)c4)cc3)N[C@@](C)(C(=O)OC)[C@H]2C1=O	i	15.0%	-8.8%	20µM*	nt	-0.6
N#Cc1cc(N)ccc1Sc1ccccc1	i	7.4%	12.5%	11.2µM*	-22.8%	0.5
Cc1ccc(Cl)cc1N1CCN(C(=O)Cn2cnc3sc(C)c(S(=O)(=O)N4CCC(C)CC4)c3c2=O)CC1	nt	nt	nt	3.4%	-16.2%	nt
O=C(CCSCc1ccccc1Cl)N1CCN(c2ccc(F)cc2)CC1	nt	nt	nt	15.8µM*	-2.0%	nt
Cc1ccc(C(=O)c2cccc(N)c2)cc1C	i	1.2%	7.9%	2.6%	-18.2%	0.1
Cc1ccc(NC(=O)COc2ccc(Cl)cc2Cl)cc1S(=O)(=O)N1CCOCC1	i	25.9%	8.3%	14.1µM*	nt	-1.7
CC(=O)Nc1sc2c(c1C(c1cccs1)N1CCOCC1)CCCC2 (centres undefined)	-109.6%*	-2.5%	1.5%	-2.3%	-12.0%	0.1
Cc1ccc(OCC(=O)NNC(=S)NC(=O)C(C)(C)C)c(Br)c1	i	-2.1%	23.9%	5.01µM*	-10.5%	2.4
CCOC(=O)Nc1ccc(/C=C/c2ccnc3ccccc23)cc1	nt	nt	-8.9%	nt	nt	nt
COCCNc1oc(COc2cccc(C)c2)nc1C#N	i	5.8%	-4.1%	1.1%	4.9%	-9.8
CCCN(CCC)c1nc(N)nc(C#N)n1	nt	nt	-11.0%	nt	nt	nt
COc1ccc(N2CCN(C(=O)CSc3nnc4c(C)cc5cc(C)ccc5n34)CC2)cc1	i	2.8%	2.6%	?	-17.0%	-0.9
Cc1cc(NC(=O)COc2ccc(Cl)cc2Cl)n(-c2ccccc2)n1	i	-3.7%	2.8%	17.5%	-11.4%	0.9
Clc1cccc(N2CCN(CCCN3CCN(c4ccccc4)CC3)CC2)c1	i	nt	0.4%	-12.4%	nt	0.7
O=C(OCC(=O)N1CCc2ccccc2C1)c1ccc(Cl)c([N+](=O)[O-])c1	i	4.0%	?	-18.2%	nt	-0.7
O=C1N(CCCl)c2ccc(Br)cc2C12OCCO2	i	-2.4%	3.4%	10µM*	3.0%	-11.4
SMILES	pAkt inh	Mito fusion act	aSyn rescue	TDP-43 yeast inh	Anesthetic bind	CCT chaperon mod
Cc1c(Cl)cccc1NC(=O)N1CCOc2ccccc21	nt	nt	nt	12.6µM*	-4.3%	nt
CC(O)(c1ccccc1)c1nc(/C=C/c2ccccc2)cs1 (centres undefined)	i	nt	-26.7%	35.5µM*	nt	-0.8
Cc1nn(-c2ccccc2)c(-n2cccc2)c1C(=O)NCCc1ccc(Cl)cc1	nt	nt	nt	25.8%	3.5%	nt
CC(C)(C)S(=O)(=O)c1nc2ccccc2s1	i	-9.6%	-1.8%	-7.0%	?	0.7
COc1cc2ccccc2cc1C(=O)N1CCN(c2ccccn2)CC1	i	29.1%	-10.6%	12.2%	-7.1%	-2.3
COc1ccc(N2CCN(C(=O)Cc3noc4ccc(C)cc34)CC2)cc1	nt	nt	nt	11.2µM*	-13.7%	nt
COc1cc2c(cc1OC)CN(C(=O)c1ccc(Br)o1)CC2	i	-5.5%	4.7%	15.8µM*	-9.0%	-0.9
CSc1nccc(-c2c(-c3ccc(Cl)cc3)noc2C)n1	i	19.6%	-13.9%	17.8µM*	6.3%	-0.1
O=C(Cc1ccc(-n2cccc2)cc1)N1CCN(c2ccccc2F)CC1	i	9.6%	0.4%	17.8µM*	-9.4%	0.0
CC(=O)Nc1ccc(SCC(=O)c2cc(C)n(-c3ccccc3)c2C)cc1	i	?	-3.8%	2.7%	-6.3%	-0.1
COCCCNC(=O)c1c(NC(=O)Cc2coc3cc(C)ccc23)sc2c1CCCC2	nt	nt	nt	24.8%	28.7%	nt
Nc1c(C(=O)NCc2ccccc2)nnn1Cc1cccc(Br)c1	nt	nt	nt	15.4%	?	nt
C[C@@H](NC(=O)c1[nH]cnc1C(=O)Nc1ccccc1)c1ccccc1	i	-12.0%	-7.0%	22.4µM*	nt	0.4
Oc1ccc(Cl)cc1C1C=C(c2ccc3c(c2)OCO3)NC(c2ccc(Br)cc2)N1 (centres undefined)	nt	nt	-0.8%	nt	nt	nt
O=C(Nc1ccccc1Oc1ccccc1)c1cccc([N+](=O)[O-])c1	i	9.5%	?	14.1µM*	-19.9%	-9.3
COc1cc(NC(=O)CCC(=O)O)nc(OC)n1	i	-1.1%	0.9%	-6.1%	-6.3%	-0.6
Cc1ccc(-n2ncc3c(SCc4ccccn4)ncnc32)c(C)c1	i	5.7%	-19.6%	20.8%[9.22 µM]	?	-0.5
COc1ccccc1OC(C)C(=O)N1CCC(c2nc3ccccc3s2)CC1 (centres undefined)	nt	nt	nt	14.1µM*	11.0%	nt
CCOC(=O)c1ccccc1NC(=O)COC(=O)c1cc([N+](=O)[O-])ccc1N1CCOCC1	i	?	4.2%	17.8µM*	nt	-0.7
COC(=O)c1cc(C(=O)c2cccc(Cl)c2Cl)cn1C	i	3.9%	12.7%	17.8µM*	?	-2.1
O=C(COc1ccccc1)NC1CCCCCCC1	i	-1.5%	9.6%	?	44.7µM*	1.4
